Laboratory results reported in PubChem BioAssay (NCATS).
Results filed as inconclusive are left out. Values without a mark were called inactive. Activity calls are given as the source filed them. Calls come from the whole dose curve; as a rule, active = well fitted cell-killing curve with a large enough effect; inconclusive = small, poorly fitted or top-dose-only effect, or effect the other way; inactive = no such curve, though single readings can be large or run the other way.

experiment: Quantitative High-Throughput drug screen in 47 multiple myeloma cell lines against the NCATS MIPE library collection: PE2_PLB cell viability assay (AID 1919869); settings: PE2_PLB myeloma cells viability, ATP luminescence, 48 h; series mostly up to 45.8 µM; viability (% of control): at the top concentration; note: nearly all actives have a fitted effect of over 35% in size
Description: PI: Beverly A. Mock Ph.D.
Laboratory of Cancer Biology and Genetics,
Center for Cancer Research, National Cancer Institute,
National Institute of Health, Bethesda, Maryland
Drug resistance and disease progression are common in multiple myeloma (MM) patients, underscoring the need for new therapeutic combinations. […] We hypothesized that effective combinations would reduce MYC expression and enhance p16 activity. […] These preclinical data identify potentially useful drug combinations for evaluation in drug-resistant MM and reveal potential mechanisms of combined drug sensitivity.
Described herein is the primary MIPE qHTS used to cherrypick compounds. Validated compounds were then further tested for potential synergistic activiy.
[1] Peat TJ, Gaikwad SM, Dubois W, Gyabaah-Kessie N, Zhang S, Gorjifard S, Phyo Z, Andres M, Hughitt VK, Simpson RM, Miller MA, Girvin AT, Taylor A, Williams D, D'Antonio N, Zhang Y, Rajagopalan A, Flietner E, Wilson K, Zhang X, Shinn P, Klumpp-Thomas C, McKnight C, Itkin Z, Chen L, Kazandijian D, Zhang J, Michalowski AM, Simmons JK, Keats J, Thomas CJ, Mock BA. Drug combinations identified by high-throughput screening promote cell cycle transition and upregulate Smad pathways in myeloma. Cancer Lett. 2023 Aug 1;568:216284. doi: 10.1016/j.canlet.2023.216284. Epub 2023 Jun 24. PMID: 37356470; PMCID: PMC10408729.
SEQUENCE No. (e.g., 1, 2, 3, etc.); […] (e.g., Cells, Incubation, Reagent, etc.); VALUE and DESCRIPTION.
1; Cells; 5 uL; white, solid bottom 1536-well Greiner assay plate.
2; Compounds; 23 nL; Kalypsis pin tool (Wako USA) equipped with a 1536-well pin head to transfer to the assay plates.
3; Incubation; 48 hours; 37C incubation.
4; Reagent;5uL; CellTiter Glo (Promega).
5; Detector; 425V; Luminescence; Viewlux PerkinElmer.
NOTES (numbers refer to Sequence numbers above)
1. The cell-based screening methods employed in this study were like those previously published. Briefly, the corresponding myeloma cell lines were screened in 1,536-well plates with 500 cells, 5-uL per well for inhibition of cell viability (assessed by measuring ATP levels with CellTiterGlo).
2. NCATS MIPE 4.0 library of approved and investigational drugs were added using the Kalypsis pin tool. Wells treated with DMSO only for 100% viability and media only for 0% viability were used as controls.
3. The assay plates were covered and incubated for 48 hours in a 37C, 5% CO2 incubator with controlled humidity.
4. After 48 hours, CellTilter-GloTM luminescent substrate mix (Promega) reagent was added to the assay plate and plates we incubated for 5 min at room temperature.
5. Signal was measured as median relative luminescence units on a ViewLux (PerkinElmer) multiplate reader.
[1] Heske CM, Davis MI, Baumgart JT, Wilson K, Gormally MV, Chen L, Zhang X, Ceribelli M, Duveau DY, Guha R, Ferrer M, Arnaldez FI, Ji J, Tran HL, Zhang Y, Mendoza A, Helman LJ, Thomas CJ. Matrix Screen Identifies Synergistic Combination of PARP Inhibitors and Nicotinamide Phosphoribosyltransferase (NAMPT) Inhibitors in Ewing Sarcoma. Clin Cancer Res. 2017 Dec 1;23(23):7301-7311. doi: 10.1158/1078-0432.CCR-17-1121. Epub 2017 Sep 12. PMID: 28899971; PMCID: PMC6636827.
Potency is the fitted concentration of half-maximal effect.

**Q.** With `Cc1cn[nH]c1` as the molecule, how does the Potency read?
**A.** 4.69 µM (active)

**Q.** Which Potency does the source give for `COc1cc2nccc(Oc3ccc(NC(=O)NC4CC4)c(Cl)c3)c2cc1C(N)=O` here?
**A.** 18.7 µM (active)

**Q.** For `N#Cc1ccc(C(c2ccc(C#N)cc2)n2cncn2)cc1`, which “viability (% of control)” value is on record?
**A.** 87.5%

**Q.** For `CCCn1c(=O)c2[nH]c(C34CC5CC3C[C@@H](C5)C4)nc2n(CCC)c1=O`, which “viability (% of control)” value is on record?
**A.** 129%

**Q.** For `OCCn1cc(-c2cnc3nnn(Cc4ccc5ncccc5c4)c3n2)cn1`, which “viability (% of control)” value is on record?
**A.** 90.7%

**Q.** With `NC[C@H](O)c1ccc(O)c(O)c1` as the molecule, how does the Potency read?
**A.** 11.8 µM (active)

**Q.** Which “viability (% of control)” value does the source give for `COc1ccc2nc(S(=O)Cc3ncc(C)c(OC)c3C)[nH]c2c1` (stereo not given) here?
**A.** 91.2%

**Q.** Which “viability (% of control)” value does the source give for `Oc1ccc(C2CNCCc3c2cc(O)c(O)c3Cl)cc1` (stereo not given) here?
**A.** 85.8%

**Q.** With `Cc1cccc(-c2nn(C(=S)Nc3ccccc3)cc2-c2ccnc3ccccc23)n1` as the molecule, how does the Potency read?
**A.** 7.43 µM (active)

**Q.** With `Cc1cc([C@@H](C)Nc2ccccc2C(=O)O)c2nc(N3CCOCC3)cc(=O)n2c1` as the molecule, how does the Potency read?
**A.** 9.59 µM (active)

**Q.** Which Potency does the source give for `CCCS(=O)(=O)Nc1ccc(F)c(C(=O)c2c[nH]c3ncc(-c4ccc(Cl)cc4)cc23)c1F` here?
**A.** 11.8 µM (active)

**Q.** Which Potency does the source give for `Cc1ccc(-n2nc(C(C)(C)C)cc2NC(=O)Nc2ccc(OCCN3CCOCC3)c3ccccc23)cc1` here?
**A.** 16.6 µM (active)

**Q.** For `COc1ccc2c3n(c(=NC(=O)c4cccnc4)nc2c1OC)CCN3`, which Potency is on record?
**A.** 11.8 µM (active)

**Q.** Which Potency does the source give for `CC1(C)Cc2c(-c3ccccc3)c(-c3ccc(Cl)cc3)c(CC(=O)O)n2C1` here?
**A.** 20.9 µM (active)

**Q.** With `CC(C)C[C@H](NC(=O)[C@@H](O)[C@H](N)Cc1ccccc1)C(=O)O` as the molecule, how does the Potency read?
**A.** 26.4 µM (active)

**Q.** Which Potency does the source give for `COc1c(Cl)cc2c([nH]c3cnccc32)c1NC(=O)c1cccnc1C` here?
**A.** 3.32 µM (active)

**Q.** With `Fc1ccc(Cl)cc1-c1nc(Nc2ccncc2)c2nccnc2n1` as the molecule, how does the Potency read?
**A.** 7.43 µM (active)

**Q.** Which “viability (% of control)” value does the source give for `COc1ccc(CCN2CCN(CCCc3ccccc3)CC2)cc1OC` here?
**A.** 101%

**Q.** With `CC[C@@H](C)[C@H](NC(=O)[C@H](CC1CCCCC1)NC(=O)c1ccno1)C(=O)N1CCC2(CCc3ccccc32)CC1` as the molecule, how does the “viability (% of control)” value read?
**A.** 78%

**Q.** Which “viability (% of control)” value does the source give for `Clc1cccc(Cl)c1NC1=NCCN1` here?
**A.** 115%

**Q.** With `CCc1cc(Nc2nccc(-c3c(-c4ccc(OC)c(C(=O)Nc5c(F)cccc5F)c4)nc4ccccn34)n2)c(OC)cc1N1CCC(N2CCN(S(C)(=O)=O)CC2)CC1` as the molecule, how does the Potency read?
**A.** 5.26 µM (active)

**Q.** For `Cc1csc(NC(=O)c2sc3nc4c(c(C(F)(F)F)c3c2N)CCC4)n1`, which “viability (% of control)” value is on record?
**A.** 93.5%

**Q.** For `COc1ccc(-c2ccc3c(N4CCOCC4)nc(N4C[C@@H](C)O[C@@H](C)C4)nc3n2)cc1CO`, which Potency is on record?
**A.** 0.833 µM (active)

**Q.** For `CS(=O)(=O)Oc1ccc2c(NC(N)=O)c(C(=O)c3ccc(Cl)cc3Cl)oc2c1`, which Potency is on record?
**A.** 23.5 µM (active)

**Q.** For `c1ccc(-c2nn3c(c2-c2ccnc4cc(OCCN5CCOCC5)ccc24)CCC3)nc1`, which Potency is on record?
**A.** 10.5 µM (active)

**Q.** Which “viability (% of control)” value does the source give for `Cc1c(CCOc2ccc(C(=O)O)cc2)c2cc(Cl)ccc2n1C(c1ccccc1)c1ccccc1` here?
**A.** 98.7%

**Q.** For `CC(c1cc2ccccc2s1)N(O)C(N)=O` (stereo not given), which “viability (% of control)” value is on record?
**A.** 104%

**Q.** For `O=NN(CCCl)C(=O)NCCCl`, which “viability (% of control)” value is on record?
**A.** 120%

**Q.** For `Nc1nc2[nH]cc(CCc3ccc(C(=O)N[C@@H](CCC(=O)O)C(=O)O)cc3)c2c(=O)[nH]1`, which “viability (% of control)” value is on record?
**A.** 112%

**Q.** With `Oc1cccc(-c2nc(N3CCOCC3)c3oc4ncccc4c3n2)c1` as the molecule, how does the Potency read?
**A.** 0.0855 µM (active)

**Q.** Which “viability (% of control)” value does the source give for `Cc1[nH]c(=O)c(C#N)cc1-c1ccc2nccn2c1` here?
**A.** 100%

**Q.** Which “viability (% of control)” value does the source give for `OC(CCN1CCCCC1)(c1ccccc1)C1CC2C=CC1C2` (stereo not given) here?
**A.** 124%

**Q.** Which Potency does the source give for `CO[C@@H]1[C@H](N(C)C(=O)c2ccccc2)C[C@H]2O[C@]1(C)n1c3ccccc3c3c4c(c5c6ccccc6n2c5c31)C(=O)NC4` here?
**A.** 0.59 µM (active)

**Q.** With `COCC(=O)NCC=Cc1ccc2ncnc(Nc3ccc(Oc4ccc(C)nc4)c(C)c3)c2c1` as the molecule, how does the Potency read?
**A.** 16.6 µM (active)

**Q.** With `COc1ccc([C@@H]2CC(=O)c3c(O)cc(O[C@@H]4O[C@H](CO[C@@H]5O[C@@H](C)[C@H](O)[C@@H](O)[C@@H]5O)[C@@H](O)[C@H](O)[C@@H]4O)cc3O2)cc1O` as the molecule, how does the “viability (% of control)” value read?
**A.** 102%

**Q.** For `O=c1n(CCCN2CCN(c3cccc(Cl)c3)CC2)nc2ccccn12`, which “viability (% of control)” value is on record?
**A.** 99.4%

**Q.** With `CCOC(=O)C1=C[C@]2(CC)CCCN3CCc4c(n1c1ccccc41)[C@@H]32` as the molecule, how does the Potency read?
**A.** 9.35 µM (active)

**Q.** Which “viability (% of control)” value does the source give for `OC(CN1CCC(Cc2ccc(F)cc2)CC1)c1ccc(Cl)cc1` (stereo not given) here?
**A.** 108%

**Q.** Which Potency does the source give for `CCN(CC)CCCC(C)Nc1nc(C)cc(Nc2ccc3nc(C)cc(N)c3c2)n1` (stereo not given) here?
**A.** 10.5 µM (active)

**Q.** With `Nc1ccc(S(=O)(=O)Nc2ccnn2-c2ccccc2)cc1` as the molecule, how does the “viability (% of control)” value read?
**A.** 110%
